Legend:
Assay in all cases: log2 ratio of Biotin-Ahx-Ub-VS probe labelling (fragment/DMSO); higher = less target engagement (more negative = stronger competition), active = hit call of the paper (q ≤ 0.05, log2 ratio ≤ -1)
Settings in all cases: compound concentration: 200 uM; treatment time: 3 h
USP16 = USP16 (UniProt Q9Y5T5)
How it was run: (§1)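 Global-median-normalised Spectronaut label-free quantities were compared by unpaired t-test, and values are average log2 ratios of fragment over vehicle. Only proteins with ≥2 unique peptides were used. HEK293T lysate (495 µg per sample) was treated in triplicate with fragment at 200 µM or vehicle for 3 h and then with Biotin-Ahx-Ub-VS at 0.5 µM final for 1 h. Labelled DUBs were then NeutrAvidin-enriched, digested with LysC and trypsin, and run by diaPASEF LC-MS/MS.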

USP19 = biological target: T1, USP19 (UniProt O94966)
T1 sequence (whole entry): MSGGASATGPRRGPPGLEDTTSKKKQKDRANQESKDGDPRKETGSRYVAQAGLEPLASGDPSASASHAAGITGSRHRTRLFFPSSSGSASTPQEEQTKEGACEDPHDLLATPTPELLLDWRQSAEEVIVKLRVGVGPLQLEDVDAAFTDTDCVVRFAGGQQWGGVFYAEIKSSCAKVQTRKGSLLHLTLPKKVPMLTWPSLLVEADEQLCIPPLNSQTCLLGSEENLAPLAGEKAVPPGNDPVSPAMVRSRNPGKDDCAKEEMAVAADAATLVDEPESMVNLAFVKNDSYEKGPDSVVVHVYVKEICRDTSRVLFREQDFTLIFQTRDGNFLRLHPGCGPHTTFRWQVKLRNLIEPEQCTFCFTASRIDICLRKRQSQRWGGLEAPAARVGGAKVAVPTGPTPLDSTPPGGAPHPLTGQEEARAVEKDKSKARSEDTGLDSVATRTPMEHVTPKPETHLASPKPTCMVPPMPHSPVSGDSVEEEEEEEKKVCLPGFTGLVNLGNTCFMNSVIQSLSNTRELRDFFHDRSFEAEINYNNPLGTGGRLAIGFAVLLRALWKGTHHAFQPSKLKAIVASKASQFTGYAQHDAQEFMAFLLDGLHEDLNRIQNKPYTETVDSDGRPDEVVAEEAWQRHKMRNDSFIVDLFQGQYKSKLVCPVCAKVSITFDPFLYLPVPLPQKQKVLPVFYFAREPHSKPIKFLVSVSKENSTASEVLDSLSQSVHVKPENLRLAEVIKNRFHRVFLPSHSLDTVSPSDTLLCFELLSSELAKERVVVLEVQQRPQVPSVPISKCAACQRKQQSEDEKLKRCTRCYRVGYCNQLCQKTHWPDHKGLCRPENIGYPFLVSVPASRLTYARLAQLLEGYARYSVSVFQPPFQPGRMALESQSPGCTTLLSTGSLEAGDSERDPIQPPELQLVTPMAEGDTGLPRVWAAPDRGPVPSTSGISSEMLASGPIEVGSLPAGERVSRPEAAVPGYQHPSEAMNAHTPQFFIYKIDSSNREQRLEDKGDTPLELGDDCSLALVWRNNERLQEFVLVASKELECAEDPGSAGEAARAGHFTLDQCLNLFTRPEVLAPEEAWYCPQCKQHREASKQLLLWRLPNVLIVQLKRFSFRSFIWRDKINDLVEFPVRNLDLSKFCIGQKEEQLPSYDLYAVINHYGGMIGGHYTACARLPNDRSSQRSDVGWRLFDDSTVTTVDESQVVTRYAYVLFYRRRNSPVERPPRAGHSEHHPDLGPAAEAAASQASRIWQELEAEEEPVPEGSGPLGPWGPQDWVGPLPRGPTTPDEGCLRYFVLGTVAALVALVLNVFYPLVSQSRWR
How it was run: as §1

USP24 = USP24 (UniProt Q9UPU5)
How it was run: as §1

USP25 = biological target: T2, USP25 (UniProt Q9UHP3)
T2 sequence (whole entry): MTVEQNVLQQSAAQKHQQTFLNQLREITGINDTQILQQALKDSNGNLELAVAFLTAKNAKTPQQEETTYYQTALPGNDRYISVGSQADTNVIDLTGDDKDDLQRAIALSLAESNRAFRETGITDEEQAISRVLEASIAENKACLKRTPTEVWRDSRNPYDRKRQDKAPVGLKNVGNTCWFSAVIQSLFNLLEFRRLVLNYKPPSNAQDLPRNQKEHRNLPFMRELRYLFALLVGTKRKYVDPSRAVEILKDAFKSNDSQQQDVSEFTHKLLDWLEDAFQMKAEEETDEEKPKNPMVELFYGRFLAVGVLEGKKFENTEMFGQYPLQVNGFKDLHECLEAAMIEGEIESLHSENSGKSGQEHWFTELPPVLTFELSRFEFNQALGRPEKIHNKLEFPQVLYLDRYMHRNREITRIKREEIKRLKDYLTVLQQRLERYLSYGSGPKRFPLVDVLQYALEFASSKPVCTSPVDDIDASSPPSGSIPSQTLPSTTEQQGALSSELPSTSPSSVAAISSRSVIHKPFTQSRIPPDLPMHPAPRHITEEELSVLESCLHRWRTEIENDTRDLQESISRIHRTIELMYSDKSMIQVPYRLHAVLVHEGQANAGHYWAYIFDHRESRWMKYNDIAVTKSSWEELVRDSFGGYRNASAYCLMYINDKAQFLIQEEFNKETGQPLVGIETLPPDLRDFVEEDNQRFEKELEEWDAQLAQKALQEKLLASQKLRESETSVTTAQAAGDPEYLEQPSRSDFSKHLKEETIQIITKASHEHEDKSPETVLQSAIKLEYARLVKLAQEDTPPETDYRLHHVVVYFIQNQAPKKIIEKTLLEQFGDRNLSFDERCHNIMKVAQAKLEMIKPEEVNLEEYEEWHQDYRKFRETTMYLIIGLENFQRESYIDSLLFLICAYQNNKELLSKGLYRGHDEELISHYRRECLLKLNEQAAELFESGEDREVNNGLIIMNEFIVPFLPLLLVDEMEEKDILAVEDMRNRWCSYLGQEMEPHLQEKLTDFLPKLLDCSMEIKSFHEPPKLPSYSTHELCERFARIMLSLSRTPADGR
How it was run: as §1

USP28 = biological target: T3, USP28 (UniProt Q96RU2)
T3 sequence (whole entry): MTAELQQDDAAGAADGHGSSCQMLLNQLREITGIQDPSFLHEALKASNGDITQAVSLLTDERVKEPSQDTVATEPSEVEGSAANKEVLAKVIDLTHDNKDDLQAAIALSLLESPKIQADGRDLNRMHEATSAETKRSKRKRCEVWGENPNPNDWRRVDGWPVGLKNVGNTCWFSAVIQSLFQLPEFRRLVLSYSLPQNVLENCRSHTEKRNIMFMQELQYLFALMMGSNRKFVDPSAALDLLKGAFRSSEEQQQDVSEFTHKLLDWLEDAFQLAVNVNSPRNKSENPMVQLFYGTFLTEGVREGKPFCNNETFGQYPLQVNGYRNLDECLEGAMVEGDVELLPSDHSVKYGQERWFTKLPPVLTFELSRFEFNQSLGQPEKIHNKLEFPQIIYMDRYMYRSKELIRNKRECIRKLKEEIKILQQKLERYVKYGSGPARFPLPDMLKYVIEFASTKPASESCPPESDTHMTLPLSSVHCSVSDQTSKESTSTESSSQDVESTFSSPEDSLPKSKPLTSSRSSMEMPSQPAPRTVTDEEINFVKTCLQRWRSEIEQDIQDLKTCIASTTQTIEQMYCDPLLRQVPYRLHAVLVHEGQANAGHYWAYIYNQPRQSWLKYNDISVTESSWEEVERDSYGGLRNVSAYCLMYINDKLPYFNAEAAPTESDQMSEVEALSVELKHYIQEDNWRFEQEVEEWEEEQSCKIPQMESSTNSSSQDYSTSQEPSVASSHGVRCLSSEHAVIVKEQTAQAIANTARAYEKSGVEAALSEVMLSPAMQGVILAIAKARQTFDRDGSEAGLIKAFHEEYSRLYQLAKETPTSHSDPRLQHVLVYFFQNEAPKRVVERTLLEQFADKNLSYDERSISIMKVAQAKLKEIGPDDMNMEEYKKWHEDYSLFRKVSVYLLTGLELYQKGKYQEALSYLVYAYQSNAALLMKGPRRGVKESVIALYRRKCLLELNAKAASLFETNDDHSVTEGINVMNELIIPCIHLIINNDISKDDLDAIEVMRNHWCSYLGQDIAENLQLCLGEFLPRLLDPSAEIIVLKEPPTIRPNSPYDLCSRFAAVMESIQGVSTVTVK
How it was run: as §1

Measured: log2 ratio of Biotin-Ahx-Ub-VS probe labelling

Sequence of USP24 (Q9UPU5 whole entry): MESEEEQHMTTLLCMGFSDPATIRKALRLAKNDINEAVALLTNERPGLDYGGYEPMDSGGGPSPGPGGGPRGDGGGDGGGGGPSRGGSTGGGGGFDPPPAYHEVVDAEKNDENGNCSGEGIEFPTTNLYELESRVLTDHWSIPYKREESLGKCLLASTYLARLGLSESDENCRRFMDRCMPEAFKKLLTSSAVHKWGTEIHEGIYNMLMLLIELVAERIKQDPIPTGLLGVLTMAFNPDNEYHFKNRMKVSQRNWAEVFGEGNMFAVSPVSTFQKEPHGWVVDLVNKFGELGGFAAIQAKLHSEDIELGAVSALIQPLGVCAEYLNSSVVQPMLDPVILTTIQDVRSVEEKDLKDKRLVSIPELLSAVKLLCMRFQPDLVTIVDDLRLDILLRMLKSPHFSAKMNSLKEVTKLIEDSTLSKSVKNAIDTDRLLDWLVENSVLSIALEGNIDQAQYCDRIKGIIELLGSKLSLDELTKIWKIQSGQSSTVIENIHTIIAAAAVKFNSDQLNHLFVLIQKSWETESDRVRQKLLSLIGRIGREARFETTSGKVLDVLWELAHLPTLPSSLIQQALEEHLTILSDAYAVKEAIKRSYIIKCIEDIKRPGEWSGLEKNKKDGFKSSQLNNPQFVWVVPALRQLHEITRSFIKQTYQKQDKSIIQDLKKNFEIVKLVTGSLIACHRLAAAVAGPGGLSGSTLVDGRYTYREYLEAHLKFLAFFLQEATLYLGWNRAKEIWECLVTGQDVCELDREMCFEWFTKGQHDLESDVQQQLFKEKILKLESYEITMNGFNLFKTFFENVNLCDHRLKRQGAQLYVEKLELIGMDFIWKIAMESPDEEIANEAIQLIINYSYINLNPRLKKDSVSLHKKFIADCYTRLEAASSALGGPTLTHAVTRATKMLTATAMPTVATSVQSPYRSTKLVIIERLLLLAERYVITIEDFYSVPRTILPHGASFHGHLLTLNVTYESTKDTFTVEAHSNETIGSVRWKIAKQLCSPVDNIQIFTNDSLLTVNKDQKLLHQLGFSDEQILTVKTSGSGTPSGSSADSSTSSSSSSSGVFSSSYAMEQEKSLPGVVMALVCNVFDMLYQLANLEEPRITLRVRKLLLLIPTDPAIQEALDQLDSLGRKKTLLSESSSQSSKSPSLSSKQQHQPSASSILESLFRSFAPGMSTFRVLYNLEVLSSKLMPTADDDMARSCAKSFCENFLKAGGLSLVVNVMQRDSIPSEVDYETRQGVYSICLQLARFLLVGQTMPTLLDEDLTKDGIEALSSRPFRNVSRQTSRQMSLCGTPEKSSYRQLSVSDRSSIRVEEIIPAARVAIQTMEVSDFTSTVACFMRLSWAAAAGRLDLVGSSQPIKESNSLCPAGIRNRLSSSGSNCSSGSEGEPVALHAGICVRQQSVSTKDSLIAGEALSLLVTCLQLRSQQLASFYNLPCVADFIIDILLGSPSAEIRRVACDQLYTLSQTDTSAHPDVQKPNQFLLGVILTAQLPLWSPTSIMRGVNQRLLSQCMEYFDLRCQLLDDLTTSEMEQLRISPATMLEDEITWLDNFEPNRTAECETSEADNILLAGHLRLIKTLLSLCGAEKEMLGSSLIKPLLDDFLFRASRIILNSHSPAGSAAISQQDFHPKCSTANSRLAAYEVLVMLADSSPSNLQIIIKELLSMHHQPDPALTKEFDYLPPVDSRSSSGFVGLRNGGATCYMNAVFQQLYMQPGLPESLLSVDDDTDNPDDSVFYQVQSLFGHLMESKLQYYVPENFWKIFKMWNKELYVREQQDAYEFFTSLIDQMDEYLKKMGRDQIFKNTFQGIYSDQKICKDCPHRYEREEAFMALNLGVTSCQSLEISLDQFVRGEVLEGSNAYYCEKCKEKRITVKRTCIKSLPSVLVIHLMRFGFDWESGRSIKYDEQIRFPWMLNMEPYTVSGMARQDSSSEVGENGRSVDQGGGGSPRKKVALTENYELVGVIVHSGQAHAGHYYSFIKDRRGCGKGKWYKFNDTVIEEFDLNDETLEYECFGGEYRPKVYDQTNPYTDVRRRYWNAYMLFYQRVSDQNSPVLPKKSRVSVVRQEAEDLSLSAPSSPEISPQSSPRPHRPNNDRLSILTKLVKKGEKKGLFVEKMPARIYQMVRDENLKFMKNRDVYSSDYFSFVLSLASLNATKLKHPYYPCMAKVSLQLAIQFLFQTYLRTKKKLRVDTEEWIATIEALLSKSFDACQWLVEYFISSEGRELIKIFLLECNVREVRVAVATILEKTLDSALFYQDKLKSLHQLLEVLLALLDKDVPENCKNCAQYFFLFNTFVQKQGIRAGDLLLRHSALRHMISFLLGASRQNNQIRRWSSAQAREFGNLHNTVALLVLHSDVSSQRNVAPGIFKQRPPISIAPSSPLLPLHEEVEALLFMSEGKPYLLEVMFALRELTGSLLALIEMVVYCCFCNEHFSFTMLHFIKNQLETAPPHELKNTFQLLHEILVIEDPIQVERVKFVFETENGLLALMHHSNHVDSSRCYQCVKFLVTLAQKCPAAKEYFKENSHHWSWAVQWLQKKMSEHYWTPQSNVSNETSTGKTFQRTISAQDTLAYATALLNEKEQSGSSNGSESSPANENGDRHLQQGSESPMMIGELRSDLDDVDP
Sequence of USP16 (Q9Y5T5 whole entry, looked up, the tested form may be a part): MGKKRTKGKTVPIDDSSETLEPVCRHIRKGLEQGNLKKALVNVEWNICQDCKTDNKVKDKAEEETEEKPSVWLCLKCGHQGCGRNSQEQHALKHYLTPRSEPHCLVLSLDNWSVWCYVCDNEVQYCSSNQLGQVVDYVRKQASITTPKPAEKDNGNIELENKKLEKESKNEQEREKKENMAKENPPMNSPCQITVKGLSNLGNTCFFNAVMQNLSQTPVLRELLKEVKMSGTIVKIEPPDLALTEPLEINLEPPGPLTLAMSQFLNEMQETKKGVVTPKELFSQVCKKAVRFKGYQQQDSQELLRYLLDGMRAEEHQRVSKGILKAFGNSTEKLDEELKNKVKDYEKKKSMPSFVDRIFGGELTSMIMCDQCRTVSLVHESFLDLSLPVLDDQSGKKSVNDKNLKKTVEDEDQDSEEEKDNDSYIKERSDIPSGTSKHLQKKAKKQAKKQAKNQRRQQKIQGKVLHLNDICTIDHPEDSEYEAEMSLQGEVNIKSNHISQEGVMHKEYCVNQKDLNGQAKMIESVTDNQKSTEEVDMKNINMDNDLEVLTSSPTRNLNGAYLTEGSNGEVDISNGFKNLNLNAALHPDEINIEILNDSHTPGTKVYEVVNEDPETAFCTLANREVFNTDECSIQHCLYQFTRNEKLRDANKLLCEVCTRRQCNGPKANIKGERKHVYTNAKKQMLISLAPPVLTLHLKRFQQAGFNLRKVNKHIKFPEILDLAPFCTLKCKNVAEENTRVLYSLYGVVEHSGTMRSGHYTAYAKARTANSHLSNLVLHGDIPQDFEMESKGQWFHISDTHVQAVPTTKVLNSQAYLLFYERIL

O=C(CCl)NC1CCC(C(F)(F)F)CC1 (stereo not given)
inactive: USP16 -0.000805 | USP19 -0.155 | USP24 -0.771 | USP25 -0.322 | USP28 -0.705
